From PubChem BioAssay
Only some compounds are listed: those with a hit (about 3.4% of all), similar ones and a draw of the others.
Luciferase inh: blocks Photinus pyralis firefly luciferase activity; purified firefly luciferase, luminescence, 8 min; Potency, µM (titrated, usually from 57.1 µM), without a hit: top-dose activity change, negative = inhibition, usual class: inhibitors; 2.2% of 72,000 active; AID 411; also: % is scaled to controls: 0 for no effect and ±100 for the full control effect; nearly all actives have a fitted effect of over 40% in size
Target sequence (P08659 whole entry, looked up): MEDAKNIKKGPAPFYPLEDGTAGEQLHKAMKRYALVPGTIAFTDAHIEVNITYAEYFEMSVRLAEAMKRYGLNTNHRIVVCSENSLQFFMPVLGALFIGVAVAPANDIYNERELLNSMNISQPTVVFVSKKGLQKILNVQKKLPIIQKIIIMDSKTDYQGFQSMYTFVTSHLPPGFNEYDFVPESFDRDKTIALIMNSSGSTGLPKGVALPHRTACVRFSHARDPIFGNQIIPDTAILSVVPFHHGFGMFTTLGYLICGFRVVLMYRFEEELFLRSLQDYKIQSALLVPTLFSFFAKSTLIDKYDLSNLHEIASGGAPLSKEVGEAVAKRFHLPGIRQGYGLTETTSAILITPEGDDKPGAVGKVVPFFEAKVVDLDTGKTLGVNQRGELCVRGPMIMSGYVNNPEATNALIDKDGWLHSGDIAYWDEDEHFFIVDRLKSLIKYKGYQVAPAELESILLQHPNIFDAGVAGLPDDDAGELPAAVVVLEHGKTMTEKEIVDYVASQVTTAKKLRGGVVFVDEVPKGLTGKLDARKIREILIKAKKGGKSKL
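Luminescence read-out after 8 min at room temperature; enzyme reaction used luciferin plus 10 uM ATP (linear range) in imidazole buffer pH 7.2 with KCl, MgCl2, Tween 20 and BSA. Each sample was run as a titration.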
Imprint erasure: inducers of genomic imprint erasure in mouse ES cells. Potency, µM (series often up to 60.7 µM), without a hit: at the highest dose activity change, positive = activation, usual class: activators. 0.02% of 110,000 active. mouse ES Peg3-LacZ reporter, beta-gal luminescence, 40 h. AID 1948
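Gelatin-coated wells received 300 freshly trypsinized female ES cells with a Peg3LacZ-Neo reporter on the maternal allele, then incubated 40 hours at 37C. BetaGlo was added for 5 minutes at room temperature before a single luminescence read.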
Tau fil binding: binders of human tau filaments. 2% of 71,000 active. Potency, µM (top dose mostly 57.1 µM), without a hit: at the highest dose activity change, negative = inhibition. recombinant tau filaments, thioflavin S fluorescence, 15 h; filaments grown with octadecylsulfate alongside compound. P10636;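 also: % is scaled to controls: 0 for no effect and ±100 for the full control effect; actives lower thioflavin S fluorescence by blocking filaments or displacing dye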
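Assay mix: 1 uM His-tagged tau, 30 uM sodium octadecylsulfate, thioflavine S dye in HEPES/NaCl/DTT buffer. Compound is added prior to the inducer. Fluorescence after 15 h at 37 C.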
p53ts 39C kill: p53ts cell cytotoxicity, nonpermissive temperature | H1299-p53A138V viability at 39C, ATP luminescence, 24 h | Potency, µM (doses to about 46.1 µM), for the others: at the top dose activity change, negative = cell killing, usual class: cytotoxic | 1.5% of 130,000 active | AID 902; also: % is scaled to controls: 0 for no effect and ±100 for the full control effect; nearly all actives have a fitted effect of over 55% in size
p53ts 32C kill: p53ts cell cytotoxicity, permissive temperature; Potency, µM (doses to about 46.1 µM), inactives show top-dose activity change, negative = cytotoxicity, hits mostly cytotoxic; H1299-p53A138V at 32C, ATP luminescence viability, 24 h; 0.93% of 130,000 active;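 also: 0% = DMSO and -100% = full killing by reference compound; nearly all actives have a fitted effect of over 55% in size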
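ATP-content luminescence (ATPlite) read-out after 24 h compound exposure at 32C in H1299-p53A138V cells (600/well). Tested up to 46 uM. Normalized to DMSO (0%) and 100 uM tamoxifen (100% killing); Hill-fit AC50.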
* marks the source's active call; other numbers are inactive results; i = inactive; ? = inconclusive; · = not tested or not shown; [ ] = remark or other dose. Calls follow the shape of the dose curve; as a rule, active = well fitted curve in the direction sought with a large enough effect; inconclusive = small, poorly fitted or top-dose-only effect, or another doubt; inactive = no such curve, though single readings can be large; an effect the other way counts as inactive or inconclusive. Potency is read from the fitted curve at half-maximal effect.

SMILES	Luciferase inh	Imprint erasure	Tau fil binding	p53ts 39C kill	p53ts 32C kill
Cc1ccc(C(=O)NC2CCCCCC2)cc1N1CCCC1=O	0.9%	-15.5%	2.0%	2.1%	5.0%
CNC(=O)C1CCN(C(=O)N2CC(C)Oc3ccc(Cl)cc32)CC1 (configuration not stated)	·	-6.6%[10.9 µM]	·	2.1%	21.2%
CCCC(=O)Nc1cccc(NC(=O)c2ccc3c(c2)OCCO3)c1	15.8µM*	-58.3%	-2.1%	?	?
O=c1cc(-c2ccccc2)oc2c(O)c(O)ccc12	·	-35.7%	·	12.6µM*	?
COc1ccc(N=c2oc3c(OC)cccc3cc2C(=O)NCc2ccco2)c(OC)c1	0.2%	-7.7%	1.26µM*	-17.1%	-2.4%
O=C(NCCCn1ccnc1)c1cn(-c2ccccc2)nc1-c1ccccc1	12.6µM*	-1.8%	-5.0%	-28.7%	?
CCCCCCCCC(=O)NCc1cc(OC)c(O)cc1I	-1.7%	-7.2%	?	31.6µM*	3.8%
Fc1cccc2sc(Nc3nnc(-c4ccco4)o3)nc12	25.1µM*	-62.0%	-4.5%	?	?
CCOC(=O)C1CCCN(c2ncnc3c2[nH]c2cccc(OC)c23)C1 (configuration not stated)	-4.4%	-46.4%	-2.4%	0.5%	-0.1%
CCCOC(=O)c1c(NC(=O)c2nc3ncccn3n2)sc(C(=O)OCC)c1C	·	26.7%[10.9 µM]	·	6.3%	-4.9%
CCO[C@H](c1cc(OC)cc([N+](=O)[O-])c1OC)[C@H](C)/C=C\CC(=O)OC	3.1%[11.4 µM]	·	·	12.4%[9.22 µM]	7.8%[9.22 µM]
Cc1cc(=O)oc2cc(OCC(=O)NCc3ccco3)ccc12	·	·	·	12.1%	3.6%
Cc1cccc(-n2c3nc(=O)n(C)c(=O)c-3cc3ccc(Cl)cc32)c1C	·	-11.2%[10.9 µM]	·	24.8%	10.0%
Cc1cc(N)ccc1-n1c(C)ccc1C	2.3%	-5.5%	25.1µM*	-12.5%	1.0%
COC(=O)c1ccc(C(NC(=O)OCc2ccccc2)/C(F)=C/[C@@H](C)C(=O)NCc2ccc(OC)c(OC)c2)cc1 (some centres not stated)	·	-15.1%	i	12.6µM*	?
Cc1ccccc1OCC(=O)OCc1cc(=O)n2nc(C3CC3)sc2n1	·	1.7%[10.9 µM]	·	-15.5%	-1.9%
CCOc1ccc(CNC(=O)C2CCN(S(=O)(=O)c3cn(C)cn3)CC2)cc1OC	·	3.7%[10.9 µM]	·	?	-4.0%
CC(C)NC(=O)c1ccccc1-c1nc(-c2ccccc2Cl)no1	?	-12.9%	0.4%	-11.5%	-18.5%
CCOC(=O)c1ccc(NC(=O)c2ccc(C)c(S(=O)(=O)N3CCOCC3)c2)cc1	-1.6%	-22.0%	26.5%[11.4 µM]	?	15.8µM*
Nc1nc(COc2ccc3ccccc3c2)cs1	25.1µM*	-28.1%	3.6%	-20.7%	?
CCN(CC)c1ccc(NC(=O)CN(C)S(=O)(=O)c2cccc3nsnc23)c(C)c1	·	2.8%[10.9 µM]	·	-6.5%	-4.5%
NCCC[C@@H](CC(=O)N[C@@H]1CCNC[C@H]1C(=O)N[C@H](CC(=O)N[C@@H](CCC(=O)O)CC(=O)O)Cc1ccccc1)NC(=O)C[C@H](CO)NC(=O)[C@@H]1CNCC[C@H]1N	·	·	-28.9%	·	·
OCC1O[C@H](Oc2ccc(O)cc2)C(O)C(O)C1O (some centres not stated)	·	?	·	1.5%	3.0%
CCc1c(C)c(C#N)c2nc3ccccc3n2c1Nc1cccc(C(F)(F)F)c1	·	-14.2%[10.9 µM]	·	-11.1%	-9.1%
COc1c2c(nc3ccccc13)O[C@@H]([C@@](C)(O)CO)C2	0.7%	·	-4.8%	10.8%	8.8%
SMILES	Luciferase inh	Imprint erasure	Tau fil binding	p53ts 39C kill	p53ts 32C kill
CC1(C)CCC(NC(=O)[C@H](N)CCC(=O)O)CC1	-1.4%	·	-7.4%	0.4%	-3.7%
Cc1nc(N)sc1-c1csc(N(C)c2ccc(O)cc2)n1	12.6µM*	-27.1%	?	-23.5%	-21.1%
O=C(COc1ccc(F)cc1)Nc1cccc(OCc2cc(=O)n3ccccc3n2)c1	·	-11.5%[10.9 µM]	·	0.7%	-11.1%
COc1cc([C@@H](O)CO)ccc1OS(=O)(=O)O	-1.8%	·	-1.1%	7.8%	15.2%
CCc1ccc(N2C(=O)CC(c3cc(OC)ccc3OC)C3=C2COC3=O)cc1 (configuration not stated)	·	-13.8%[10.9 µM]	·	-5.1%	-1.7%
CCOC(=O)c1cnc(-n2nc(C)cc2C)nc1Nc1ccc(N(C)C)cc1	-5.0%	-22.4%	12.6µM*	12.1%	8.1%
COc1ccc(NC(=O)Cc2cccs2)c(OC)c1	1.2%	-3.9%	3.16µM*	8.5%	4.6%
N#CC1=C(N)N=C(SCc2ccccc2)C(C(N)=O)C12CCCCC2 (configuration not stated)	-0.6%	-1.5%	6.31µM*	-0.6%	13.2%
Cc1cc(=O)oc2c(O)c(O)ccc12	·	-66.4%	·	?	-27.3%
Cc1cccc(C)c1OC[C@H](C)N	0.2%[25.5 µM]	-6.2%[16.8 µM]	-5.8%[25.6 µM]	2.9%[20.6 µM]	0.6%[20.6 µM]
CCOC(=O)N/N=C1/C[C@@H](O)[C@@H](O)[C@@H]2[C@@H]3C(=O)N(C(C)(C)C)C(=O)[C@H]3CC[C@@H]12	-2.3%[11.4 µM]	·	·	2.9%[9.22 µM]	0.9%[9.22 µM]
CC(C)(C)NC(=O)c1ccccc1-c1nc(-c2ccccc2Cl)no1	20µM*	-19.9%	4.8%	-22.3%	-18.1%
CCCn1c(-c2ccc(F)cc2)nc2c(NCCCCN(C)C)nc(C)nc21	·	-9.6%	9.2%	-6.2%	5.6%
COC(=O)Cc1c(C)nc2nc(-c3ccc(C)cc3)[nH]n2c1=O	·	-18.8%[10.9 µM]	·	?	10µM*
Cc1ccc(N2C(=O)CS(=O)(=O)C23C(=O)Nc2ccccc23)cc1C (configuration not stated)	·	11.2%[10.9 µM]	·	11.4%	-2.5%
CCc1ccccc1OC[C@@H](O)CN[C@H]1CCCc2ccccc21	-14.2%	-53.4%	12.6µM*	20µM*	31.6µM*
Cc1ccc(NC(=O)c2cc(C)n(-c3ccccc3)c2C)cc1	·	·	·	7.08µM*	·
COc1ccccc1-c1nc(N(C)C)c2ccccc2n1	0.2%[2.29 µM]	-6.5%	15.8µM*	?	-19.1%
CC[N+](CC)(CC(=O)Nc1c(C)cccc1C)Cc1ccccc1	-18.3%[25.5 µM]	-14.8%[16.8 µM]	-17.9%[25.6 µM]	0.7%[20.6 µM]	-6.0%[20.6 µM]
CSc1ccc(CNc2ccccn2)cc1	15.8µM*	-34.3%	-9.6%	-27.6%	?
O=C(COc1ccc2oc(-c3ccccc3)cc(=O)c2c1)NCc1ccco1	7.94µM*	-30.8%	99.4%	-19.8%	-19.1%
Cc1nc(NC(=O)c2ccccc2)sc1-c1csc(N)n1	15.8µM*	-60.5%	-6.1%	-23.4%	-24.6%
Cc1cccc(NC(=O)CN2c3ccccc3S(=O)(=O)c3ccccc32)c1C	·	-8.0%[10.9 µM]	·	0.4%	5.2%
O=C(O)/C=C\C(=O)Nc1ccc2c(c1)-c1ccccc1C2	1.0%[11.4 µM]	-11.1%[10.9 µM]	0.9%[11.4 µM]	5.2%[9.22 µM]	4.6%[9.22 µM]
Cc1ccccc1C(=O)Nc1ccc(Cl)cn1	?	-76.4%	-1.7%	-27.4%	-26.3%
CCN(CCCNC(=O)CN(C)S(=O)(=O)c1cccc2nsnc12)c1cccc(C)c1	-0.7%	-13.1%	15.8µM*	-7.9%	0.3%
COC(=O)c1c(-c2cccs2)csc1NC(=O)COc1c(C)ccc(C)c1C	·	-9.8%[10.9 µM]	·	10.9%	-1.8%
Cc1c(Cl)cccc1NC(=O)Nc1nnc(N2CCCCCC2)s1	·	-7.8%[10.9 µM]	·	0.8%	-2.9%
COc1cccc2[nH]c3c(N4CCCC(C)C4)ncnc3c12 (configuration not stated)	12.6µM*	-16.6%	61.7%	?	-26.4%
CCCN(CCC)c1ncnc2c1cnn2-c1ccc(OC)cc1	15.8µM*	-25.0%	14.1%	?	?
